Out of some 39,000 compounds screened, about 3,300 (8.5%) were called active. Shown is part of a subset that was picked to be rich in actives.
test system: HepG2; test: cytotoxicity call (relative viability < 0.9); conditions: 10 µM

| Structure (SMILES) | cytotoxicity call |
| --- | --- |
| COc1ccc(S(=O)(=O)Nc2cccc3c2O[C@@H](CN(C)Cc2ccncc2)[C@@H](C)CN([C@H](C)CO)C3=O)cc1 | inactive |
| Cc1ccc(S(=O)(=O)N2C[C@H](O)COC[C@@H]3O[C@H](CC(=O)N[C@H]4CCN(Cc5ccccc5)C4)CC[C@H]32)cc1 | inactive |
| C[C@@H]1CN([C@@H](C)CO)C(=O)c2cccc(NC(=O)C3CCCCC3)c2O[C@@H]1CN(C)C(=O)Nc1ccc(C(F)(F)F)cc1 | inactive |
| COc1ccc(S(=O)(=O)Nc2ccc3c(c2)C(=O)N([C@H](C)CO)C[C@H](C)[C@H](CN(C)S(=O)(=O)c2ccc(C)cc2)O3)cc1 | inactive |
| CC(C)CC#Cc1ccc2c(c1)O[C@@H](CN(C)CC1CCOCC1)[C@@H](C)CN([C@H](C)CO)S2(=O)=O | inactive |
| C[C@H]1CCCCO[C@H](CN(C)C(=O)C2CCCCC2)[C@@H](C)CN([C@@H](C)CO)C(=O)c2cc(NC(=O)Nc3ccc4c(c3)OCO4)ccc2O1 | inactive |
| C[C@H]1CN([C@@H](C)CO)C(=O)c2cc(NS(=O)(=O)c3ccc(F)cc3)ccc2O[C@@H]1CN(C)Cc1ccc(Cl)c(Cl)c1 | active |
| Cc1cc(-c2ccc3ccccc3n2)nc2ccc3ccccc3c12 | inactive |
| COc1cc2ccc(=O)oc2c(O[C@H]2O[C@@H](CO)[C@@H](O)[C@@H](O)[C@@H]2O)c1O | inactive |
| CCCNCC(O)COc1ccccc1C(=O)CCc1ccccc1.Cl (stereo not given) | active |
| C[C@@H]1CN([C@H](C)CO)C(=O)c2cc(NC(=O)Cn3cnnn3)ccc2O[C@H]1CN(C)S(=O)(=O)c1cn(C)cn1 | inactive |
| CN(C)c1ccc(O)c2c1C[C@@H]1C[C@@H]3[C@@H](N(C)C)C(=O)C(C(N)=O)=C(O)[C@]3(O)C(=O)[C@H]1C2=O | inactive |
| CC1Cc2ccccc2N1NC(=O)c1ccc(Cl)c(S(N)(=O)=O)c1 (stereo not given) | inactive |
| C/C=C/c1ccc([C@@H]2[C@H](CO)N(S(=O)(=O)Cc3ccccc3)C23CN(C(=O)C2CCOCC2)C3)cc1 | inactive |
| COc1ccc(NC(=O)N(C)C[C@@H]2OCCCC[C@H](C)Oc3ccc(NS(=O)(=O)c4ccc(Cl)cc4)cc3C(=O)N([C@@H](C)CO)C[C@@H]2C)cc1 | inactive |
| C[C@@H]1CN([C@H](C)CO)C(=O)Cc2cc(NC(=O)C3CCCCC3)ccc2O[C@H]1CN(C)Cc1ccc(C(F)(F)F)cc1 | inactive |
| CCNC(=O)C[C@H]1CC[C@@H](NC(=O)C2CC2)[C@@H](CO)O1 | inactive |
| O=C(C[C@H]1CC[C@@H]2[C@H](COC[C@@H](O)CN2C(=O)Nc2cccc(F)c2)O1)NCCCN1CCOCC1 | inactive |
| CO[C@H]1CN(C)C(=O)c2cc(NS(C)(=O)=O)ccc2OC[C@@H](C)N(C(=O)C2CCOCC2)C[C@H]1C | inactive |
| COc1ccc(C#Cc2ccc3c(c2)O[C@@H](CN(C)C(=O)c2ccccn2)[C@H](C)CN([C@H](C)CO)S3(=O)=O)cc1 | inactive |
| CC(=O)NS(=O)(=O)c1ccc(N)cc1 [listing 1 of 2 here] | active |
| C[C@H](CO)N1C[C@H](C)[C@@H](CN(C)Cc2ccc(C(F)(F)F)cc2)OCCCC[C@H](C)Oc2ccc(NC(=O)C3CCCCC3)cc2C1=O | inactive |
| C=CCN([C@@H](Cc1ccccc1)[C@@H](O)c1cn(CCCNC(=O)C(=O)NC)nn1)S(=O)(=O)c1ccccc1[N+](=O)[O-] | inactive |
| C[C@H](CO)N1C[C@H](C)[C@@H](CN(C)Cc2ccncc2)Oc2ccc(NC(=O)Cn3cnnn3)cc2C1=O | inactive |

| Structure (SMILES) | cytotoxicity call |
| --- | --- |
| C[C@H]1CN([C@@H](C)CO)C(=O)c2cccc(NC(=O)NC3CCCCC3)c2O[C@H]1CN(C)Cc1ccc(C(=O)Nc2ccccc2N)cc1 | inactive |
| COc1ccc([Si](C)(C)[C@@H]2[C@@H](CC(=O)N3Cc4ccccc4C[C@H]3CO)O[C@]3(C(=O)N(Cc4cccc(N5CCC5=O)c4)c4ccccc43)[C@H]2C)cc1 | inactive |
| CC(=O)O[C@@]1(C)C[C@@H](O)[C@@H]2C=CO[C@@H](O[C@@H]3O[C@H](CO)[C@@H](O)[C@H](O)[C@H]3O)[C@@H]21 | inactive |
| COc1cccc(S(=O)(=O)N(C)C[C@@H]2Oc3c(NC(=O)Nc4cccc5ccccc45)cccc3C(=O)N([C@@H](C)CO)C[C@H]2C)c1 | active |
| COc1ccc(NC(=O)Nc2ccc3c(c2)C(=O)N([C@@H](C)CO)C[C@@H](C)[C@@H](CN(C)S(=O)(=O)c2ccc(C)cc2)OCCCC[C@H](C)O3)cc1 | inactive |
| C[C@@H]1CN([C@@H](C)CO)C(=O)c2cc(NC(=O)C3CC3)ccc2O[C@@H]1CN(C)Cc1ccc(-c2ccccc2)cc1 | inactive |
| C[C@@H]1CN([C@H](C)CO)C(=O)Cc2cc(NC(=O)CCCCCC(=O)Nc3ccccc3N)ccc2O[C@H]1CN(C)Cc1ccc(Cl)c(Cl)c1 | inactive |
| CN1C(=O)c2cc(NC(=O)Nc3ccccc3F)ccc2OC[C@H]2O[C@H](CC(=O)NCc3ccc(-c4ccccc4)cc3)CC[C@H]21 | inactive |
| C/C=C(/C)C(=O)O[C@H]1[C@@H](OC(C)=O)[C@@]2(CO)[C@@H](O)C[C@@]3(C)C(=CC[C@H]4[C@@]5(C)CC[C@@H](O[C@H]6O[C@H](C(=O)O)[C@@H](O[C@H]7O[C@@H](CO)[C@@H](O)[C@@H](O)[C@@H]7O)[C@@H](O)[C@@H]6O[C@H]6O[C@@H](CO)[C@@H](O)[C@@H](O)[C@@H]6O)[C@@](C)(CO)[C@@H]5CC[C@]43C)[C@@H]2CC1(C)C | active |
| C[C@H](CO)N1C[C@H](C)[C@@H](CN(C)C(=O)Nc2cccc3ccccc23)Oc2c(NC(=O)CCCCCC(=O)Nc3ccccc3N)cccc2C1=O | inactive |
| c1ccc(-c2cc(-c3nc4ccccc4[nH]3)c3ccccc3n2)cc1 | inactive |
| C[C@@H]1CN([C@@H](C)CO)C(=O)Cc2cc(NS(=O)(=O)c3cn(C)cn3)ccc2O[C@H]1CN(C)S(=O)(=O)c1ccc(Cl)cc1 | inactive |
| C[C@H]1CN([C@@H](C)CO)S(=O)(=O)c2ccc(C#CCC3CCCC3)cc2O[C@H]1CN(C)C(=O)CN(C)C | active |
| C[C@H]1CN([C@@H](C)CO)C(=O)c2cccc(NS(=O)(=O)c3cn(C)cn3)c2O[C@H]1CN(C)Cc1ccc2c(c1)OCO2 | inactive |
| Fc1ccc(-c2nc3ccc4ccccc4c3c3c2CCC3)cc1 | inactive |
| COc1cccc(S(=O)(=O)Nc2ccc3c(c2)[C@@H]2C[C@H](CC(=O)N4CCCCC4)O[C@@H](CO)[C@@H]2O3)c1 | inactive |
| O=S(=O)(c1ccc(-n2cnnn2)cc1)N1CCNCC1 | inactive |
| Cc1ccc(S(=O)(=O)N(C)C[C@H]2Oc3c(NC(=O)c4ccncc4)cccc3C(=O)N([C@@H](C)CO)C[C@@H]2C)cc1 | inactive |
| C[C@@H]1CN([C@H](C)CO)C(=O)Cc2cc(NC(=O)Nc3cccc4ccccc34)ccc2O[C@H]1CN(C)Cc1ccc(C(=O)Nc2ccccc2N)cc1 | inactive |
| O=C(CN1CCOCC1)NCC[C@H]1CC[C@H](NS(=O)(=O)c2ccc(F)cc2)[C@H](CO)O1 | inactive |
| C[C@@H]1CCCCO[C@@H](CN(C)C(=O)Nc2ccccc2)[C@@H](C)CN([C@@H](C)CO)C(=O)c2cc(NC(=O)Nc3ccc(C(F)(F)F)cc3)ccc2O1 | active |
| CC(=O)NCCOc1ccc(C(=O)O)cc1 | inactive |
| N[C@@H]1CC[C@@H](c2ccc(Cl)c(Cl)c2)c2ccccc21 | active |
| C[C@H](CO)N1C[C@H](C)[C@@H](CN(C)Cc2ccc(Oc3ccccc3)cc2)Oc2ccc(NC(=O)NC3CCCCC3)cc2CC1=O | inactive |

| Structure (SMILES) | cytotoxicity call |
| --- | --- |
| COCC#Cc1cnc2c(c1)C(=O)N([C@H](C)CO)C[C@H](C)[C@H](CN(C)S(=O)(=O)c1ccccc1)O2 | inactive |
| CC(=O)NS(=O)(=O)c1ccc(N)cc1 [listing 2 of 2 here] | inactive |
| C[C@@H]1CN([C@H](C)CO)S(=O)(=O)c2ccc(-c3ccc(C(=O)N(C)C)cc3)cc2O[C@H]1CN(C)C(=O)Cc1ccccn1 | inactive |
| C[C@@H]1CN([C@H](C)CO)C(=O)c2cccc(NC(=O)C3CCCCC3)c2O[C@H]1CN(C)Cc1ccc(C(=O)Nc2ccccc2N)cc1 | inactive |
| Cc1ccc(S(=O)(=O)Nc2ccc3c(c2)C(=O)N([C@H](C)CO)C[C@@H](C)[C@@H](CN(C)S(=O)(=O)c2ccc(Cl)cc2)OCCCC[C@@H](C)O3)cc1 | inactive |
| COc1ccc(S(=O)(=O)N(C)C[C@@H]2Oc3c(NC(=O)Nc4cccc5ccccc45)cccc3C(=O)N([C@@H](C)CO)C[C@H]2C)cc1OC | inactive |
| CC(=O)O[C@H]1CC[C@]2(C)[C@H]3CC[C@]4(C)C(=CC(=O)O[C@H]4c4ccoc4)[C@]3(C)[C@H](OC(C)=O)C[C@H]2C1(C)C | inactive |
| O=C(O)C=Cc1ccc(Cn2ccnc2)cc1 | active |
| C[C@H]1CCCCO[C@@H](CN(C)C(=O)Nc2ccc(C(F)(F)F)cc2)[C@@H](C)CN([C@@H](C)CO)C(=O)c2cc(NS(=O)(=O)c3ccc(Cl)cc3)ccc2O1 | inactive |
| COC(=O)c1c(CC[C@@H](CO)NC(=O)NCCn2cc(C3(O)CCCC3)nn2)oc(C(C)=O)c1C(=O)OC | inactive |
| CC(C)NC(=O)N(C)C[C@H]1Oc2ccc(NS(=O)(=O)c3cccs3)cc2C(=O)N([C@H](C)CO)C[C@H]1C | inactive |
| COc1cccc(-c2ccc3c(c2)O[C@H](CN(C)Cc2cncnc2)[C@@H](C)CN([C@@H](C)CO)S3(=O)=O)c1 | inactive |
| C=CC[C@H](CC(=O)N(CCO)Cc1ccccc1)C(=O)N[C@H](COC(=O)[C@H](CC=C)CC(=O)OC(C)(C)C)Cc1c[nH]c2ccccc12 | inactive |
| COc1ccc(NC(=O)Nc2ccc3c(c2)C(=O)N([C@@H](C)CO)C[C@@H](C)[C@@H](CN(C)C(=O)Nc2cccc4ccccc24)OCCCC[C@H](C)O3)cc1 | inactive |
| COc1ccc2c3c([nH]c2c1)[C@@H](CO)N(Cc1ccc(cc1)Cl)C[C@]13CCN(CC1)Cc1ccccc1 | active |
| C[C@@H]1CCCCO[C@@H](CN(C)Cc2ccc(Cl)c(Cl)c2)[C@H](C)CN([C@@H](C)CO)C(=O)c2cc(NS(=O)(=O)c3ccccc3)ccc2O1 | active |
| CN(C)CC/C=C1/c2ccccc2Sc2ccc(Cl)cc21 | active |
| C[C@H]1CN([C@@H](C)CO)C(=O)c2cc(C#CCN(C)C)cnc2O[C@@H]1CN(C)S(=O)(=O)c1cn(C)cn1 | inactive |
| COc1cc2c(cc1OC)Cc1cc(OC)c(OC)cc1Cc1cc(OC)c(OC)cc1C2 | inactive |
| C[C@H](CO)N1C[C@H](C)[C@H](CN(C)C(=O)Nc2ccc(C(F)(F)F)cc2)Oc2ccc(NC(=O)Nc3ccc4c(c3)OCO4)cc2C1=O | inactive |
| C[C@@H]1CN([C@@H](C)CO)C(=O)c2cccc(NC(=O)Nc3ccc(C(F)(F)F)cc3)c2O[C@H]1CN(C)C(=O)Nc1ccc(C(F)(F)F)cc1 | inactive |
| C[C@H]1CCCCO[C@@H](CN(C)C(=O)Nc2ccc(C(F)(F)F)cc2)[C@@H](C)CN([C@@H](C)CO)C(=O)c2cc(NS(=O)(=O)c3ccccc3)ccc2O1 | active |
